These results are taken from PubChem BioAssay (NCATS).

The target in experiment [1] is Alpha-galactosidase (Coffea arabica) (UniProt Q42656). The experiment is described as follows: Counterscreen for Glucocerebrosidase Inhibitors: qHTS Assay for Coffee Bean alpha-Galactosidase at pH 4.5 (AID 957). Further: series mostly up to about 77 µM. A digest of the protocol:
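Coffee bean enzyme (2 nM) with 80 uM 4-methylumbelliferyl alpha-D-galactopyranoside in 50 mM citric acid, 0.005% Tween-20, pH 4.5, 20 min at room temperature; compounds 0.7 nM–77 uM. Stopped at pH 10, fluorescence 365/440 nm; AC50 from Hill fits.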

Experiment [2] shares this target. The experiment is described as follows: Counterscreen for Glucocerebrosidase Inhibitors: qHTS Assay for Coffee Bean alpha-Galactosidase at pH 5.9 (AID 998). A digest of the protocol: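 Green coffee bean enzyme (2 nM final) was incubated with compounds (0.7 nM–77 uM) and 4-methylumbelliferyl alpha-D-galactopyranoside (80 uM) in citrate buffer pH 5.9, 20 min at room temperature. High-pH stop; fluorescence 365/440 nm; AC50 from Hill fits.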

Experiment [3] can be described thus: Validation screen for inhibitors of Lassa infection (AID 463096; calls by dose curve; further: potency means the concentration at half of the fitted maximal effect).
The nature of experiment [4]: Inducers of the Endoplasmic Reticulum Stress Response (ERSR) in human glioma: Validation (AID 504836). In outline:
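Stably transfected U87-MG human glioma cells carrying a GRP78-based luminescent sensor were seeded at 1000 cells/well, pin-dosed with compounds and incubated 16 h. Luciferase reagent was then added, and end-point luminescence was read after 10 min at room temperature.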

A short description of experiment [5]: qHTS for Inhibitors of the Functional Ribonucleoprotein Complex (vRNP) of Lassa (LASV) Arenavirus: LASV Primary Screen - GLuc reporter signal (AID 1347082; calls by dose curve; tested in HEK293 reporter line; further: series mostly up to about 57 µM; nearly all actives have a fitted effect of over 60% in size).
A short description of experiment [6]: qHTS for Inhibitors of the Functional Ribonucleoprotein Complex (vRNP) of Lassa (LASV) Arenavirus: Viability assay - alamar blue signal for LASV Primary Screen (AID 1347083; calls by dose curve; tested in HEK293 reporter line; further: series mostly up to about 57 µM; nearly all actives have a fitted effect of over 80% in size).
Experiment [7] is described as follows: qHTS for Inhibitors of the Functional Ribonucleoprotein Complex (vRNP) of Lymphocytic Choriomeningitis Arenaviruses (LCMV): Viability assay - alamar blue signal for LCMV Primary Screen (AID 1347085; calls by dose curve; tested in HEK293 reporter line; further: series mostly up to about 57 µM; nearly all actives have a fitted effect of over 80% in size).
For experiment [8], the target named is Nucleoprotein (Lymphocytic choriomeningitis virus (strain Armstrong)) (UniProt P09992). The experiment is described as follows: qHTS for Inhibitors of the Functional Ribonucleoprotein Complex (vRNP) of Lymphocytic Choriomeningitis Arenaviruses (LCMV): LCMV Primary Screen - GLuc reporter signal (AID 1347086; calls by dose curve; further: series mostly up to about 57 µM; nearly all actives have a fitted effect of over 70% in size).

Inconclusive results are not listed. The source made the active and inactive calls. Unless noted, the call rests on the fitted dose curve; in most records, active means well fitted curve in the direction sought with a large enough effect; inconclusive means small, poorly fitted or top-dose-only effect, or another doubt; inactive means no such curve, though single readings can be large; an effect the other way counts as inactive or inconclusive.

Sequence of Nucleoprotein (Lymphocytic choriomeningitis virus (strain Armstrong)) (P09992 whole entry, looked up): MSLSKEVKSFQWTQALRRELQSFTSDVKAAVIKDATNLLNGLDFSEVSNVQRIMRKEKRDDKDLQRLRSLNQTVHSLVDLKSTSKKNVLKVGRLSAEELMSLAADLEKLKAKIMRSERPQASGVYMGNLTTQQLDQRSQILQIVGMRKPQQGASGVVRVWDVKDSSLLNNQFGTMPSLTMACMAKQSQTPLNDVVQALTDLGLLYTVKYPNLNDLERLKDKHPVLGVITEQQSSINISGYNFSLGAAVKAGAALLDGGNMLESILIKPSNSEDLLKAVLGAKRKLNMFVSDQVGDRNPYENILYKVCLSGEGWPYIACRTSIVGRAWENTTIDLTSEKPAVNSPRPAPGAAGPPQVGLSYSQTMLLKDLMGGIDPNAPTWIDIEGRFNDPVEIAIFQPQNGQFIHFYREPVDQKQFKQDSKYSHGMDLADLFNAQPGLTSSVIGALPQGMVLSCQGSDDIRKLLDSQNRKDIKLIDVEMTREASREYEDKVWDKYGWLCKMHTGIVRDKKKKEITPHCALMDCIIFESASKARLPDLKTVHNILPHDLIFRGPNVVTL
Sequence of Alpha-galactosidase (Coffea arabica) (Q42656 whole entry, looked up): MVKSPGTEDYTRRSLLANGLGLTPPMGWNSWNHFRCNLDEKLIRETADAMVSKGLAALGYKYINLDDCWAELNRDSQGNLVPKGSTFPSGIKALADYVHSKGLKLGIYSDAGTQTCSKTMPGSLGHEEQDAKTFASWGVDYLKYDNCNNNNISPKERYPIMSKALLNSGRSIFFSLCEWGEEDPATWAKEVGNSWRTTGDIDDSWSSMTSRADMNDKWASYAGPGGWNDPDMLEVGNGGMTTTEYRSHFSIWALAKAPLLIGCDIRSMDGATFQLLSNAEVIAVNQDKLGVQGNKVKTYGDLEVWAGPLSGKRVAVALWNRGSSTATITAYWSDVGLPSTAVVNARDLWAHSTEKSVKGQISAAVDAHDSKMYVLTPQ

Take `CCC(=O)N1CCN(C(=O)c2ccccc2)CC1`: the outcome in experiment [1], in experiment [2] and in experiment [4] was inactive. The Potency entry in experiment [3], in experiment [5], in experiment [6], in experiment [7] and in experiment [8] was “inactive” in each case.

Turning to `CCCCCCC/C=C\CCCCCCCCC(=O)O`, the outcome in experiment [1], in experiment [2] and in experiment [4] was inactive. The Potency result in experiment [3], in experiment [5], in experiment [6], in experiment [7] and in experiment [8] was “inactive” in each case.

Consider `COc1ccccc1N1CCN(CCCNc2c(C)c(=O)n(C)c(=O)n2C)CC1`, for which the molecule was called inactive in experiment [1], in experiment [2] and in experiment [4]. For the same molecule, the Potency result in experiment [3], in experiment [5], in experiment [6], in experiment [7] and in experiment [8] was “inactive” throughout.

With `COc1ccc2c(c1)c(CC(=O)O)c(C)n2C(=O)c1ccccc1`, the molecule was classed as inactive in experiment [1], in experiment [2] and in experiment [4]. The Potency result in experiment [3], in experiment [5], in experiment [6], in experiment [7] and in experiment [8] was “inactive” in each case.

On to `COc1cccc(C(=O)NCCN2CCN(c3ccc(Cl)cc3)CC2)c1`, for which the outcome in experiment [1], in experiment [2] and in experiment [4] was inactive. For the same molecule, the Potency result in experiment [3], in experiment [5], in experiment [6], in experiment [7] and in experiment [8] was “inactive” throughout.

In the case of `Cn1c(=O)c2[nH]c(-c3ccccc3)nc2n(C)c1=O`, the molecule was called inactive in experiment [1], in experiment [2] and in experiment [4]. The Potency entry in experiment [3], in experiment [5], in experiment [6], in experiment [7] and in experiment [8] was “inactive” in each case.

For the molecule `O=c1onc2cnc3ccccc3n12`, the molecule was classed as inactive in experiment [1], in experiment [2] and in experiment [4]. Further, the Potency result in experiment [3], in experiment [5], in experiment [6], in experiment [7] and in experiment [8] was “inactive” throughout.

As to `O=C(O)c1cc(=O)c2c(Cl)cc(Cl)cc2[nH]1`, the molecule was called inactive in experiment [1], in experiment [2] and in experiment [4]. Besides, the Potency entry in experiment [3], in experiment [5], in experiment [6], in experiment [7] and in experiment [8] was “inactive” throughout.

For `C[N+](C)(CCCCCC[N+](C)(C)CCCN1C(=O)c2cccc3cccc(c23)C1=O)CCCN1C(=O)c2cccc3cccc(c23)C1=O`, the outcome in experiment [1], in experiment [2] and in experiment [4] was inactive. Also, the Potency result in experiment [3], in experiment [5], in experiment [6], in experiment [7] and in experiment [8] was “inactive” throughout.

Turning to `COc1ccccc1N1CCN(CCCCN2C(=O)c3ccccc3C2=O)CC1`, the outcome in experiment [1], in experiment [2] and in experiment [4] was inactive. The Potency result in experiment [3], in experiment [5], in experiment [6], in experiment [7] and in experiment [8] was “inactive” each time.

Take `CCCCCCCC/C=C\CCCCCCCC(=O)NCCO`: the result in experiment [1], in experiment [2] and in experiment [4] was inactive. The Potency result in experiment [3], in experiment [5], in experiment [6], in experiment [7] and in experiment [8] was “inactive” each time.

Turning to `O=C(O)c1ccccc1Nc1ccccc1`, the molecule was classed as inactive in experiment [1], in experiment [2] and in experiment [4]. Further, the Potency result in experiment [3], in experiment [5], in experiment [6], in experiment [7] and in experiment [8] was “inactive” each time.

Regarding `O=c1[nH]c2ccccc2c2ccccc12`, the outcome in experiment [1], in experiment [2] and in experiment [4] was inactive. In addition, the Potency entry in experiment [3], in experiment [5], in experiment [6], in experiment [7] and in experiment [8] was “inactive” in each case.

For `COc1ccc(C(=O)NCc2cccnc2)cc1C(=O)NCc1cccnc1`, the result in experiment [1], in experiment [2] and in experiment [4] was inactive. For the same molecule, the Potency entry in experiment [3], in experiment [5], in experiment [6], in experiment [7] and in experiment [8] was “inactive” throughout.

In the case of `C[N+](C)(C)CC=O`, the molecule was called inactive in experiment [1], in experiment [2] and in experiment [4]. Moreover, the Potency result in experiment [3], in experiment [5], in experiment [6], in experiment [7] and in experiment [8] was “inactive” in each case.

On to `CN(C)C(N)=NCCC[C@H](N)C(=O)O`, for which the result in experiment [1], in experiment [2] and in experiment [4] was inactive. In addition, the Potency entry in experiment [3], in experiment [5], in experiment [6], in experiment [7] and in experiment [8] was “inactive” in each case.

As to `Cc1nc(N=Nc2ccc(S(=O)(=O)O)cc2S(=O)(=O)O)c(COP(=O)(O)O)c(C=O)c1O`, the outcome in experiment [1], in experiment [2] and in experiment [4] was inactive. In addition, the Potency result in experiment [3], in experiment [5], in experiment [6], in experiment [7] and in experiment [8] was “inactive” each time.

Regarding `CC[N+](CC)(CC)CC(=O)Nc1c(C)cccc1C`, the call in experiment [1], in experiment [2] and in experiment [4] was inactive. Besides, the Potency result in experiment [3], in experiment [5], in experiment [6], in experiment [7] and in experiment [8] was “inactive” each time.

As for `C[C@H](O)C(=O)C1=Nc2c(nc(N)[nH]c2=O)NC1`, the outcome in experiment [1], in experiment [2] and in experiment [4] was inactive. Besides, the Potency result in experiment [3], in experiment [5], in experiment [6], in experiment [7] and in experiment [8] was “inactive” in each case.

Regarding `O=C(O)c1cc([N+](=O)[O-])ccc1NCCCc1ccccc1`, the molecule was called inactive in experiment [1], in experiment [2] and in experiment [4]. The Potency result in experiment [3], in experiment [5], in experiment [6], in experiment [7] and in experiment [8] was “inactive” in each case.

On to `O=C(Nc1cccc(C(=O)Nc2ccc(S(=O)(=O)O)c3cc(S(=O)(=O)O)cc(S(=O)(=O)O)c23)c1)Nc1cccc(C(=O)Nc2ccc(S(=O)(=O)O)c3cc(S(=O)(=O)O)cc(S(=O)(=O)O)c23)c1`, for which the result in experiment [1], in experiment [2] and in experiment [4] was inactive. The Potency entry in experiment [3], in experiment [5], in experiment [6], in experiment [7] and in experiment [8] was “inactive” throughout.

For the molecule `CCCc1c(-c2ccc(O)cc2)nn(-c2ccc(O)cc2)c1-c1ccc(O)cc1`, the result in experiment [1], in experiment [2] and in experiment [4] was inactive. Further, the Potency in experiment [3] was 2 µM (active). For the same molecule, the Potency entry in experiment [5], in experiment [6], in experiment [7] and in experiment [8] was “inactive” throughout.

Consider `Nc1ccc(-c2ccc3ccccc3n2)cc1`, for which the call in experiment [1], in experiment [2] and in experiment [4] was inactive. Moreover, the Potency result in experiment [3], in experiment [5], in experiment [6], in experiment [7] and in experiment [8] was “inactive” in each case.

Consider `N=c1c[n+](N2CCOCC2)[n-]o1`, for which the molecule was called inactive in experiment [1], in experiment [2] and in experiment [4]. Further, the Potency result in experiment [3], in experiment [5], in experiment [6], in experiment [7] and in experiment [8] was “inactive” each time.

In the case of `O=C(O)[C@@H]1C[C@@H](C(=O)O)N1`, the outcome in experiment [1], in experiment [2] and in experiment [4] was inactive. The Potency result in experiment [3], in experiment [5], in experiment [6], in experiment [7] and in experiment [8] was “inactive” throughout.

For the molecule `O=c1ccc2c(OCCCCc3ccccc3)c3ccoc3cc2o1`, the outcome in experiment [1], in experiment [2] and in experiment [4] was inactive. The Potency entry in experiment [3], in experiment [5], in experiment [6], in experiment [7] and in experiment [8] was “inactive” throughout.

In the case of `O=c1[nH]ccc2c(O)cccc12`, the molecule was called inactive in experiment [1], in experiment [2] and in experiment [4]. Moreover, the Potency result in experiment [3], in experiment [5], in experiment [6], in experiment [7] and in experiment [8] was “inactive” in each case.

For `Cn1c(=O)c2[nH]c(-c3ccc(S(=O)(=O)O)cc3)nc2n(C)c1=O`, the molecule was called inactive in experiment [1], in experiment [2] and in experiment [4]. Besides, the Potency entry in experiment [3], in experiment [5], in experiment [6], in experiment [7] and in experiment [8] was “inactive” throughout.
